Screening results deposited in PubChem BioAssay by several laboratories.
Rows were chosen to be rich in hits. Some 5.4% of all compounds tested hit in one or more screens of this group.
HSF1 inh: HSF1 inhibition. NIH3T3-HGL HSE-luciferase, MG132-induced, luminescence 8 h; active compounds read low. activity change, negative = inhibition, % at 7.5 µM (by protocol). 0.77% of 300,000 active;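 active means more than half of replicate wells show activity change below -50%, luminescence cut by over half; inconclusive means some wells, but at most half, below -50%; inactive means no replicate well below -50%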;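 further: luciferase reports HSF-1 transcriptional activity via heat shock element; 0% = median of DMSO wells and -100% = zero luminescence signal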
AHR act: human AHR activation. 2.5% of 320,000 active. P35869. AHR-responsive luciferase reporter cells, luminescence. AID 2796. activation, % at 5 µM; in the data active means activation above about 47%;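 further: 0% = vehicle wells and 100% = reference agonist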
Target sequence (P35869 whole entry, looked up): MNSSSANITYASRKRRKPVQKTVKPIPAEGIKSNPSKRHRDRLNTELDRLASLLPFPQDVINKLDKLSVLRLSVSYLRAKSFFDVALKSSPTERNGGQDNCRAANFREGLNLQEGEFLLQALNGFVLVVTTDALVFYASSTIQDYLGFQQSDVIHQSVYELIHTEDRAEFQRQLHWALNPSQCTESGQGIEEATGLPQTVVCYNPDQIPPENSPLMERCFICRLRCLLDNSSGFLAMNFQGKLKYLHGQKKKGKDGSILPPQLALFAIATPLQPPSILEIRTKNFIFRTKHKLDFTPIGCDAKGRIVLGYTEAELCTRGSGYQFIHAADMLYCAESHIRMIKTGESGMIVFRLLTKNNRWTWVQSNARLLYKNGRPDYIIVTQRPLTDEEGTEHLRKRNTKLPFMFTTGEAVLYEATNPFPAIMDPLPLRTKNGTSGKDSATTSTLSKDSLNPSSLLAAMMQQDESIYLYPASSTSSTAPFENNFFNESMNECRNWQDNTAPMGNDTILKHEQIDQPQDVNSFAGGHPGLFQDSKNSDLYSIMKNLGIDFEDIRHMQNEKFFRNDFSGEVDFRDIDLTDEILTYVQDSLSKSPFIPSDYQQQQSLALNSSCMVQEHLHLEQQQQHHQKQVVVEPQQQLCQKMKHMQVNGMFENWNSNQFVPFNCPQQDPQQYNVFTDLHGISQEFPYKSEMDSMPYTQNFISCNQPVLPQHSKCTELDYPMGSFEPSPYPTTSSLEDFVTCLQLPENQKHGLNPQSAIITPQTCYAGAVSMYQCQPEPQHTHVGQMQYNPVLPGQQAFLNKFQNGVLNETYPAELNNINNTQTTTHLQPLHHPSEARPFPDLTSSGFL
NR0B1 inh: inhibits human nuclear receptor DAX1. 0.99% of 340,000 active. AID 504766. inhibition, % at 6.75 µM. HEK293 Gal4-DAX1 luciferase reporter, luminescence;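 active means inhibition above the mean over all tested compounds plus 3 SD, cut at about 4.2% in these data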;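 further: 0% = DAX1-transfected cells with DMSO and 100% = empty-vector control cells with DMSO; inhibition shows as a rise in luminescence from relieved DAX1 repression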
HSF1 activator: increases HSF-1 driven luciferase reporter signal; 1.7% of 300,000 active; activation, % at 9 µM; NIH3T3-HGL HSF-1 luciferase reporter, MG132, 8 h; 100% = twice DMSO control signal; AID 504408;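 active means mean replicate activation of at least 50% with a set share of replicates each reaching 50%; inconclusive means only one of those two conditions met; inactive means mean below 50% and too few replicates reaching it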;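 further: 0% = median of the neutral control wells and 100% = twice that signal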
GAA850 FXN act: frataxin GAA850 promoter activation. HEK293 lucGAA850 FXN promoter luciferase reporter, 24 h; percent of 10 µM SAHA response. activation, % at 6 µM. 0.56% of 360,000 active. AID 540364;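 active means activation above the average of all compounds screened plus 3 SD, cutoff fixed separately per campaign, cut at about 7.5% in these data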;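 further: 0% = DMSO wells and 100% = 10 µM SAHA wells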
Numbers without * were called inactive; ? = inconclusive; nt = no result given.

SMILES	HSF1 inh	AHR act	NR0B1 inh	HSF1 activator	GAA850 FXN act
CC(C)CC(C(=O)OCC(=O)c1c(N)n(C)c(=O)n(C)c1=O)N1C(=O)c2ccccc2C1=O (stereo not given)	-6.4	-0.4	-0.7	-4.7	2.8
CC(=O)Nc1ccc(S(=O)(=O)N2CCSc3ccccc32)cc1	nt	4.7	-5.0	nt	-3.1
COCCn1c(C)cc(C2=NNC(=Nc3ccccc3F)SC2)c1C	-88.7*	-5.6	-6.7	-89.9	-18.8
CCCCNC(=S)NNC(=O)c1cc(-c2cccnc2)nc2ccccc12	-4.8	53.9*	-0.3	-4.5	-1.1
CCOc1cc(S(=O)(=O)NCC2OCCc3ccccc32)c(OCC)cc1-n1cnnn1 (stereo not given)	3.2	0.3	4.6*	-10.9	0.5
COc1ccc(-c2c(-c3ccsc3)oc3ccc(N4CCOCC4)cc23)cn1	1.1	58.7*	-0.3	-8.3	1.9
Cc1cc(C)n(-c2nc(NC(C)C)nc(NC(C)C)n2)n1	-3.6	2.9	0.6	5.2	9.6*
COc1ccccc1OCCn1cc(/C=N/n2cnnc2)c2ccccc21	3.5	49.4*	-1.7	28.0	3.5
COc1ccc(-c2nc(NCCCN(C)C)c3ccccc3n2)cc1	6.7	25.8	6.7*	5.4	3.3
O=C(CNC(=O)c1cn2ccccc2n1)Nc1ccc(F)c(F)c1	17.9	6.8	3.1	28.3	4.0
NC(=O)c1c(NC(=O)Cc2ccccc2)sc2c1CCN(Cc1ccccc1)C2	34.7	-4.8	-1.3	61.8*	0.0
COc1cc(/C=N/NC(=O)CCn2c3ccccc3c3ccccc32)cc(OC)c1OC	-4.1	13.2	-0.8	6.9	1.7
COc1cc(C(=O)N/C(=C\c2cn(C)c3ccccc23)C(=O)NCCCO)cc(OC)c1OC	-0.9	5.2	4.7*	-1.5	2.2
C=C1CCC[C@]2(C)C[C@H]3OC(=O)C(CNC(C)CC)[C@H]3CC12 (stereo not given in full)	11.4	0.6	-2.3	30.3	-1.1
Cc1[nH]c2ccccc2c1/C=N/NC(=O)c1ccccc1	-4.0	68.4*	4.5*	17.0	4.0
O=C(Nc1ccccn1)c1csc2c1CCCC2	43.5	29.5	1.2	52.7*	5.7
COc1ccc(-c2cc(C(F)(F)F)nc(S(=O)(=O)CCC(=O)N3CCOCC3)n2)cc1	79.2	6.3	1.1	106.4*	1.9
O=C(COC(=O)Cn1nnc2ccccc21)NC1CCCC1	0.8	-0.2	0.0	-21.8	0.4
O=C(O)c1cccc(COc2cccc3ccccc23)c1	-3.4	2.8	-4.0	-0.7	5.1
COc1cc(C(O)c2nc(-c3ccc(N(C)C)cc3)cs2)ccc1F (stereo not given)	nt	nt	nt	nt	-0.9
COc1ccc(/C=C/C(=O)c2cc(Br)ccc2O)cc1OC	27.8	4.1	-2.1	65.6*	1.1
CCCNC(=O)COc1ccc2c(=O)c(Oc3ccccc3F)coc2c1	-69.5*	1.2	-0.1	-76.7	-0.5
Cc1noc(C)c1CSCC(=O)NCCN1C(=O)S/C(=C\c2ccccc2F)C1=O	12.6	2.7	-1.3	10.6	1.6
O=[N+]([O-])c1cccc(COc2ccccc2CN2CCCCC2)c1	nt	nt	-1.3	nt	0.0
COc1cccc(-c2nc(CN3CCN(C(=O)c4ccco4)CC3)c(C)o2)c1OC	nt	nt	-0.7	nt	0.3
SMILES	HSF1 inh	AHR act	NR0B1 inh	HSF1 activator	GAA850 FXN act
Cc1ccc(Cl)cc1N1CCN(C2CCCCC2NS(=O)(=O)c2ccccc2)CC1 (stereo not given)	43.1	0.6	1.5	75.6*	1.6
COc1cc(OC)c2c(-c3cccc(-c4ccc(F)c(Cl)c4)c3)cc(=O)oc2c1	nt	nt	0.5	nt	-4.1
Cn1c(SCc2cccc(C#N)c2)nc2ccccc2c1=O	1.3	3.1	-0.6	-2.7	1.1
O=[N+]([O-])c1ccccc1/C=N\Nc1nccs1	40.2	17.2	0.8	77.9*	0.6
CCOc1ccc(S(=O)(=O)N2CCCCC2)cc1NC(=O)CN1C(=O)NC(C)(C2CC2)C1=O (stereo not given)	nt	1.0	-0.5	nt	0.6
Cn1c(=O)c2ccccc2n(Cc2ccccc2Cl)c1=O	-45.8	1.8	1.9	-57.9	4.0
Cc1ccsc1C(=O)Nc1nc2ccccc2[nH]1	28.3	110.6*	-2.2	42.8	0.0
COCc1cc(=O)[nH]c(-c2csc(C)n2)n1	-3.8	-0.3	2.4	6.7	0.7
CN(C)C(CNC(=O)c1cc2ccccc2o1)c1ccco1 (stereo not given)	nt	22.0	0.4	nt	1.2
CCOC(=O)c1cn[nH]c1NC(=S)Nc1ccc(OC)cc1	-53.7*	0.6	-2.0	-63.3	-3.0
COc1ccccc1C1C(C#N)=C(N)N(N(C)C)C2=C1C(=O)CC(C)(C)C2 (stereo not given)	0.0	-1.7	0.9	-1.7	1.4
O=C(COC(=O)/C=C/c1ccc(Br)o1)NCCCN1CCCC1=O	48.4	0.2	0.2	65.1*	0.6
O=C(c1ccccc1-c1nc(-c2ccc(Cl)cc2)no1)N1CCCC1	4.3	53.3*	-0.5	5.8	1.4
Fc1ccccc1CSc1nnc(-c2cccnc2)o1	-5.1	1.4	4.6*	-2.5	3.9
Cc1ccc(NC2=C/C(=N/S(=O)(=O)c3cccs3)c3ccccc3C2=O)cc1	-94.2*	-1.9	0.0	-94.2	-16.2
O=C(COC(=O)Cc1ccccc1F)Nc1ccc(SC(F)F)cc1	-3.5	1.4	-0.2	-7.7	0.0
COC(=O)c1ccc(CNC(=O)CNC(=O)c2sc3ccccc3c2Cl)cc1	-25.7	0.3	-0.6	-21.6	2.1
CC(NS(C)(=O)=O)C(c1cccs1)N1CCN(C)CC1 (stereo not given)	-2.2	4.0	1.0	-1.5	1.2
O=C(CN(C(=O)CCC(=O)Nc1nccs1)c1ccc(F)cc1)NCCc1ccccc1	7.6	2.2	-0.2	6.4	-2.8
C[C@@H](C(=O)NCCc1ccc(F)cc1)N1C(=O)N2CCc3c([nH]c4ccccc34)[C@@]2(C)C1=O	12.3	6.5	-1.2	23.1	2.9
Cc1cc(/C=C(\C#N)C(=O)Nc2ccccc2)c(C)n1-c1cccnc1	22.6	29.6	0.2	58.2*	5.6
Cc1ccc2nc(NC(=O)c3ccc4c(c3)OCO4)sc2c1	7.6	-0.5	1.7	27.7	-0.5
COc1ccc(NC(=O)NNC(=O)CCC(=O)Nc2ccccc2Cl)cc1	-4.0	3.5	8.3*	7.7	0.2
O=C(/C=C/c1ccco1)NC(=S)Nc1ccccn1	27.3	66.0*	5.9*	58.3*	6.6
Cc1ccc(F)cc1NC(=O)CCNC(=O)c1ccc([N+](=O)[O-])cc1	-67.9*	-1.0	0.2	-74.9	3.0
Cc1cc(C)c2nc3sc(C(=O)N4CCOCC4)c(N)c3cc2c1	-33.4	72.2*	-1.7	-39.6	0.8
O=S(=O)(CCC1CCCCN1)c1ccccc1 (stereo not given)	-1.0	1.6	1.4	-11.1	-0.1
O=S(=O)(Nc1cc(Sc2cccc3cccnc23)c(O)c2ccccc12)c1ccccc1	204.0	nt	nt	203.6*	nt
COc1cc(NC(=O)/C=C/c2ccccc2[N+](=O)[O-])cc(OC)c1	0.2	26.5	0.3	-6.4	0.9
COc1ccccc1/C=C/C(=O)NC(=S)Nc1ccccn1	51.0	41.9	1.6	65.5*	3.8
